Reference: PubChem BioAssay AID687001 (Broad Institute, 2013)
Potency and affinity values are given separately. The source made the active and inactive calls.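 Rule for the calls: active = signal-lowering compounds whose fitted half-maximal concentration is at or below twice the top tested dose in every run; inconclusive = runs disagree, flat 30 to 70% inhibition, or poor curve fit; inactive = the rest.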

molecular target: Protein S100-A4 (Homo sapiens) (UniProt P26447); assay: S100A4-myosin IIA binding inhibitor potency, dose response, biochemical, fluorescence polarization, cherry-picked hits (AID 687001); conditions: FP, S100A4/TAMRA-myosin IIA peptide binding; series mostly up to 11 µM
Sequence (P26447 whole entry, looked up): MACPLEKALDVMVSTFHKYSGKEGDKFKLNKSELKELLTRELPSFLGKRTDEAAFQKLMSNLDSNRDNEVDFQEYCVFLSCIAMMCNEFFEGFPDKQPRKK

outcome, inactive:
Cc1ccc(S(=O)(=O)Nc2ccc3c(c2)C(=O)N([C@H](C)CO)C[C@@H](C)[C@@H](CN(C)S(=O)(=O)c2ccc(C)cc2)OCCCC[C@@H](C)O3)cc1, CCC(=O)N[C@@H]1CC[C@H](CCNC(=O)Nc2ccc(C(F)(F)F)cc2)O[C@H]1CO, CCN(CC(=O)Nc1c(F)cccc1F)C(=O)CNC(=O)c1cccs1, COC(=O)c1ccc2c(=O)n(CCN3CCOCC3)c(SCC(=O)Nc3ccccc3Cl)nc2c1, COc1ccc(S(=O)(=O)Nc2cccc3c2O[C@@H](CN(C)S(=O)(=O)c2c(C)noc2C)[C@H](C)CN([C@@H](C)CO)C3=O)cc1, COc1ccc(CN(C)C[C@H]2OCCCC[C@@H](C)Oc3ccc(NC(=O)Nc4ccc5c(c4)OCO5)cc3C(=O)N([C@H](C)CO)C[C@H]2C)cc1, CCOCCn1ccc2c(OCC(=O)Nc3ccccc3OC)cccc2c1=O, C[C@H](NC(=O)C[C@@H]1C[C@@H]2c3cc(NC(=O)Nc4ccc(C(F)(F)F)cc4)ccc3O[C@@H]2[C@@H](CO)O1)c1ccccc1, Cc1ccc(S(=O)(=O)NCC[C@@H]2CC[C@@H](NC(=O)C3CCOCC3)[C@H](CO)O2)cc1, C[C@H](CO)N1C[C@H](C)[C@H](CN(C)C)Oc2ccc(NS(=O)(=O)c3ccccc3)cc2CC1=O, C[C@@H]1CN([C@H](C)CO)C(=O)Cc2cc(NS(=O)(=O)c3ccccc3)ccc2O[C@@H]1CN(C)Cc1ccccc1, O=C(Nc1ccccc1F)N1CC(=O)N2[C@H](CO)[C@@H](c3ccc(-c4ccccc4)cc3)[C@H]2C1, O=C(NCCOc1ccccc1)C1CCC(=O)N(CCCN2CCOCC2)C1 (stereo not given), CC(NC(=O)c1ccc(N2CCCC2)c([N+](=O)[O-])c1)c1ccc(S(N)(=O)=O)cc1 (stereo not given), COCCNC(=O)C1CCCN(Cc2ccc(C(C)C)cc2)CC1 (stereo not given), COc1ccc(C(CNC(=O)C(=O)Nc2ccc3c(c2)OCCO3)N2CCN(C)CC2)cc1 (stereo not given), C[C@H]1CN([C@@H](C)CO)C(=O)c2cc(NC(=O)NC3CCCCC3)ccc2O[C@@H]1CN(C)Cc1ccc(C(=O)O)cc1, Cc1ccc(S(=O)(=O)Nc2ccccc2F)cc1C(=O)OC(C)C(=O)N1CCOCC1 (stereo not given), CC(C)CC#Cc1ccc2c(c1)O[C@@H](CN(C)C(=O)Nc1ccccc1)[C@@H](C)CN([C@H](C)CO)S2(=O)=O, CC(=O)N1CC(C)Oc2ccc(S(=O)(=O)NC(CC(=O)O)c3cc(C)ccc3C)cc21 (stereo not given), CN1C(=O)c2cc(NC(=O)C3CCC3)ccc2OC[C@@H]2O[C@@H](CC(=O)NCc3ccccc3F)CC[C@@H]21, C[C@H]1CN([C@@H](C)CO)C(=O)c2cc(NC(=O)CCCCCC(=O)Nc3ccccc3N)ccc2O[C@H]1CN(C)S(=O)(=O)c1cccs1, CC1CCN(C(=O)c2[nH]cnc2C(=O)N[C@@H](C)C(=O)OCc2ccccc2)CC1, CCC(c1nc2ccccc2[nH]1)n1c(-c2cnccn2)nc2ccccc21 (stereo not given), COCCNC(=O)C[C@@H]1CC[C@H]2[C@@H](COC[C@H](O)CN2Cc2cccc(-c3ccncc3)c2)O1
